Measurements published in PubChem BioAssay AID597 (National Center for Advancing Translational Sciences (NCATS), 2007).
Out of some 68,000 compounds screened, about 60 (0.09%) were called active. Calls come from the whole dose curve; as a rule, active = well fitted curve in the direction sought with a large enough effect; inconclusive = small, poorly fitted or top-dose-only effect; inactive = flat fitted curve, though single readings scatter. The list is a sample of the results. Where a SMILES comes first, the peptide text is derived from it. The star is where a group is joined. Bz = O=C(c1ccccc1)*

Assay: qHTS Assay for Epigenetic Modulators; note: % of control where 0% means no effect
Conditions: mouse C127i GFP locus derepression, cytometry, 30 h; series mostly up to 46.1 µM; GFP derepression (activation): at the top concentration
From the text: NIH Molecular Libraries Screening Centers Network [MLSCN] NIH Chemical Genomics Center [NCGC] MLSCN Grant: 1 X01 MH079860-01 Assay Provider: Elisabeth D. Martinez, University of Texas SW Medical Center NCGC Assay Overview: The Locus Derepression assay detects the derepression of a GFP reporter that is stably integrated in a region of the genome of murine c127i mammary cells that is presumably silenced. GFP transcription in this construct is controlled by a CMV promoter, which normally is strong and constitutively active. However, this line was selected for lack of constitutive expression of the GFP protein. GFP production can be induced by incubating the cells with histone deacetylase or DNA methyltransferase inhibitors. Compounds that cause derepression of the locus to express GFP are identified by enumerating GFP positive cells using a laser-scanning microplate cytometer. For further details of this screen and follow-up characterization, see R.L. Johnson, W. Huang, A. Jadhav, C.P. Austin, J. Inglese, E.D. Martinez, A Quantitative High-Throughput Screen Identifies Potential Epigenetic Modulators of Gene Expression, Analytical Biochemistry (2008) 375(2):237-48.
NCGC Assay Protocol Summary: Two hundred and fifty cells in 5 uL per well were dispensed into black, clear-bottom 1536-well plates. Twenty-three nL compound was transferred to the assay plate and cells were incubated 30 hours at 37 C. Medium was removed, cells were washed two times with PBS, and GFP-positive cells were enumerated as fluorescent objects between the sizes of 20 to 120 um width and depth using an Acumen Explorer. Keywords: NIH Roadmap, MLSCN, MLI, MLSMR, qHTS, NCGC, qHTS, HDAC, DNMT, HAT, DNA methyltransferases, histone acetyl transferases, histone deacetylases

GFP derepression (activation), inactive:
Cn1c(=O)c2cn(-c3cccc4ccccc34)cc2n(C)c1=O 2.6%
CC(C)NC(=O)N1CC[C@@]2(CCCN(C(=O)c3cccc(F)c3)C2)C1 -0.9% [at 9.22 µM]
CC(=O)c1ccc(Oc2cc(C)nc(-n3nc(C)cc3C)n2)cc1 4.2%
Cc1ccc(-c2nn(-c3ccccc3)cc2CN(Cc2ccccc2)C(=O)CCC(=O)O)o1 2.2%
COc1ccc(N2CCN(Cc3cc(=O)oc4ccc5ccccc5c34)CC2)cc1 0%
O=C(NCCCNC(=O)NC1CCCCC1)NC1CCCCC1 0.2%
FC(F)(F)c1cccc(Nc2ncnc3ccccc23)c1 1.2%
O=C1C2(c3ccccc3)CN(CCCO)CC1(c1ccccc1)CN(CCCO)C2 2.1%
COC(=O)c1sc(=S)n(-c2ccccc2)c1N 1.6%
CCCN1C(=O)C(NC(C)=O)c2cc(OC)ccc21 (configuration not stated) -0.4%
O=C(NCCc1ccco1)c1nn(Cc2ccccc2)c(=O)c2ccccc12 -1.2%
CC(C)(C)C(=O)CCN1C(=O)C2(OCCO2)c2ccccc21 -1.2%
CCC(C(=O)OCCN(CC)CC)c1ccccc1 (configuration not stated) 6.1% [at 20.6 µM]
Cc1cc(C)c2nc3c(c([C@H](O)[C@@H]4CCCCN4)c2c1)CC/C3=C/c1ccc(Cl)cc1 0% [at 9.22 µM]
CC1=CC(C)(C)N(C(=O)CSc2nnc(-c3ccccc3)o2)c2ccc(C)cc21 0%
O=C(O)c1ccc(NS(=O)(=O)c2cccc3nsnc23)cc1 -2.6%
COc1ccccc1C(=O)NCCn1cc(SCC(=O)NCc2ccco2)c2ccccc21 1.4%
O=C(Cn1[nH]c(=O)c2ccccc2c1=O)Nc1cccc(-c2nnc3n2CCCCC3)c1 1.3%
COc1ccc(NC(=O)c2c(C)oc3c2CCCC3)cc1 3.4%
CS(=O)(=O)N1CCC[C@@]2(CCN(c3ccncc3)C2)C1 0% [at 9.22 µM]
O=C(O)c1ccc(NC(=O)c2cccs2)cc1 3.2%
O=C(Nc1ccc(Cl)cc1)c1ccsn1 2.2%
COc1ccc(C2C3=C(CC(C)(C)CC3=O)Oc3ncn4nc(-c5cccnc5)nc4c32)cc1OC (configuration not stated) 2.6%
CN1CCN2c3ccccc3Cc3ccccc3[C@@H]2C1
O=C(CCCn1c(SCC(=O)c2ccc(F)cc2)nc2ccccc2c1=O)NCc1ccco1 -1%
COC(=O)[C@H](C)NC(=O)Nc1ccc(OC(F)(F)F)cc1 -0.4%
COC(=O)c1cnn2c(C(F)(F)F)cc(-c3ccco3)nc12 0%
COc1ccc(-c2nnc(SC(=O)N3c4ccccc4Sc4ccccc43)o2)cc1 1.5%
COc1ccccc1-c1nc(NCc2cccs2)c2ccccc2n1 0% [at 9.22 µM]
O=c1oc2c(CN3CCCCC3)c(O)ccc2c2c1CCCCC2 0% [at 20.6 µM]
COc1ccc(C2N=C(N)N=C(N)N2c2ccccc2)cc1OC (configuration not stated) 0%
O=C(O)COc1c(Cl)cc(Cl)c2cccnc12 5.8% [at 9.22 µM]
CCn1c(SCC(=O)Nc2ccc3c(c2)OCCO3)nc2c(c1=O)SC(C)C2 (configuration not stated) 2.9%
Cn1c(=S)c2[nH]c(SCCCc3ccccc3)nc2n(C)c1=O -3.4% [at 9.22 µM]
COc1cccc(Cn2c(=O)c(-c3ccccc3)nc3cnc(OC)nc32)c1 10.8% [at 9.22 µM]
CCCC(C(=O)OCCN(CC)CC)(c1ccccc1)c1ccccc1
O=C(OCCN1CCOCC1)C1(c2ccccc2)CCCCC1
O=C(c1cc(C(F)(F)F)cc(C(F)(F)F)c1)N1CCC2(CCCN(Cc3ccncc3)C2)CC1 2.2% [at 9.22 µM]
O=C(O)CCC(=O)Nc1ccc(N2CCOCC2)cc1 -1.2%
COCCn1c(=O)c(-c2cc(F)cc(F)c2)nc2cnc(N3CCNCC3)nc21 -0.5% [at 9.22 µM]
CN(C)C(=O)c1ccc(-c2cncnc2Nc2ccccc2)cc1 5.7% [at 9.22 µM]
COc1ccc(NC(=O)CSc2nnc(-c3cccs3)n2Cc2ccco2)cc1OC -2.1%
CCOC(=O)N1CCN(C(=O)c2n[nH]c(=O)c3ccccc23)CC1 0%
CC(=O)Nc1ccc(S(=O)(=O)N2CCSCC2)cc1 0%
CCOc1ccc(NS(=O)(=O)c2ccc(OCC(=O)NCCCOC)cc2)cc1 -5.3%
COc1ccc(C(=O)N/N=C2/C(=O)c3c(C)cc(C)cc3CC2(C)C)cc1 3.4% [at 9.22 µM]
N#Cc1cc2[nH]c(=O)c(=O)[nH]c2cc1[N+](=O)[O-] 1%
N/C(=N\c1nc2ccccc2o1)NC(=O)C(Cc1ccccc1)N1C(=O)c2ccccc2C1=O (configuration not stated) -2.2%
CCCNS(=O)(=O)c1ccc(CCC(=O)NCc2cccnc2)cc1 1.9%
Cc1nc2ccc(S(=O)(=O)NCC(=O)NCCN3CCCCC3C)cc2s1 (configuration not stated) 2%
N#Cc1cccc(-c2nc3cnc(N4CCNCC4)nc3n(C3CC3)c2=O)c1 -5% [at 9.22 µM]
COc1ccc(C2OC(=O)CC2C(=O)NC(C)C)cc1 (configuration not stated) 4.2%
O=C(NCC12CC3CC(C1)CC(CNC(=O)N1CCCC1)(C3)C2)N1CCCC1 -1.1%
C[C@]1(O)CC[C@H]2[C@H]3CC=C4N5CCN=C5CC[C@@]4(C)[C@H]3CC[C@@]21C -3.4% [at 9.22 µM]
COCCn1c(=O)c(C)nc2cnc(N(C)C)nc21 2.3% [at 9.22 µM]
CN1CCCc2cc(C#N)c(=O)[nH]c21 -1.5%
CCCc1[nH]nc2c1C(c1ccc(OC(=O)c3ccco3)cc1)C(C#N)=C(N)O2 (configuration not stated) -1.3%
CCCCOc1ccc(-c2nnc(-c3ccco3)o2)cc1 1%
CC(C)NC(=O)N1CC[C@@]2(CCCN(C(=O)c3cccn3C)C2)C1 2.2% [at 9.22 µM]
O=S(=O)(NCc1ccc2c(c1)OCO2)c1cccc2nsnc12 -3.2%
COc1ccc(CNC(=O)c2c(C)cc(=O)oc2C)cc1OC 0% [at 20.6 µM]
Cc1cccc(CC(=O)Nc2c3c(nn2-c2cccc(Cl)c2)CS(=O)C3)c1 (configuration not stated) 0%
Cc1nn(C)c(C)c1S(=O)(=O)N1CCc2ccccc21 0%
Cc1nc2cnc(N3CCNCC3)nc2n(CCc2ccccc2)c1=O 8.1% [at 9.22 µM]
Clc1ccc(C(c2ccc(Cl)cc2)n2cc[n+](C[C@@H](OCc3ccc(Cl)cc3Cl)c3ccc(Cl)cc3Cl)c2)cc1 -1.1%
C=CCSC1=C(C#N)C(c2cc(Br)c(O)c(OC)c2)CC(=O)N1 (configuration not stated) -3.4%
CN(C)CCSS(=O)(=O)O 0.1% [at 9.22 µM]
CC(NC(=O)CSc1nc2c(cc1C#N)CN(C)CC2)c1ccccc1 (configuration not stated) 2.2% [at 20.6 µM]
CCNC(=O)CN(c1ccc(C)cc1)S(=O)(=O)c1ccc(SC)cc1 -1.5%
CC(=O)c1sc2nc(SCC(=O)N3CCCCC3)[nH]c(=O)c2c1C 4.5%
Cn1cccc1C1(C(F)(F)F)NCCNC1=O (configuration not stated) 2.1%
CCOC(=O)N1CCN(C(=O)c2nn(-c3ccc(C)cc3)c(=O)c3c2c2ccccc2n3C)CC1 5%
COc1ccccc1CNC(=O)CCCNS(=O)(=O)c1cccc2nsnc12 1.8%
O=C(c1ccc(O)cc1)c1ccc(C(=O)O)c(C(=O)O)c1 2.1%
CCOC(=O)CNC(=O)CSc1nnnn1-c1cc(C)ccc1C 0%
COc1ccc(S(=O)(=O)Nc2c(C)n(C)n(-c3ccccc3)c2=O)cc1 2%
COc1ccc(C(C(O)C(=O)c2c[nH]c3ccccc23)N2CCN(c3ccccc3)CC2)cc1 (configuration not stated) -2.9%
Cn1c(=O)[nH]c(=O)c2c1nc(N(CCO)Cc1ccccc1)n2Cc1ccccc1Cl -6.5% [at 20.6 µM]
Cn1c(=O)cc(SCC(=O)N2CCN(C(=O)c3ccco3)CC2)c2ccccc21 -2%
COc1ccc(OC)c(CNC(=O)C2CCCN(c3nc4ccccc4o3)C2)c1 (configuration not stated) 2.1%
Cn1cc(-c2nc3cnc(N4CCNCC4)nc3n(CCC#N)c2=O)c2ccccc21 7.6% [at 9.22 µM]
CCOCCc1c(O)nc(SCC(=O)NCc2ccco2)[nH]c1=O 0.3%
N#CC(C(N)=O)=C1CCC2(CC1)OCCCCO2 -1%
COC(=O)c1ccc(C2NC(=O)NC(C)=C2C(=O)N(C)C)cc1 (configuration not stated) -1.1%
CCn1c2c(c3ccc(OC)cc31)CCCC2=O 0%
COc1ccc(S(=O)(=O)NC(CC(=O)NCc2ccccc2OC)c2ccco2)cc1 (configuration not stated) -1%
O=C(NC(Cc1ccccc1)C(=O)N1CCCC1C(=O)O)c1ccccc1 (stereo not drawn) (Bz-Phe-Pro-OH; configuration not given here) 3.4%
Cc1nc2cnc(Oc3cccc(Cl)c3)nc2n(C2CC2)c1=O -2.7% [at 9.22 µM]
C[C@H]1O[C@@H](CC(=O)O)Cc2c1c(O)c1c(O)cc(-c3cc(=O)c4c(=O)c5c(c(=O)c=4c3=O)C[C@H](CC(=O)O)O[C@@H]5C)c(O)c1c2O 10.3% [at 9.22 µM]
CNc1cc(-c2c(C)noc2C)ncn1 0% [at 9.22 µM]
O=C(c1c(Cl)nc2sccn12)N1CCCc2ccccc21 4.2%
Cc1ccc2[nH]c(=O)c(-c3nc4c(C)cccn4c3NCc3ccco3)cc2c1 -0.1%
COc1ccc(CNc2ncncc2-c2ccccc2C)c(OC)c1 0% [at 9.22 µM]
CCOC(=O)c1[nH]c2ccccc2c1N=C(C)N(CC)CC 0% [at 20.6 µM]
Fc1ccc(Cn2nnnc2C(c2cccs2)N2CCCCCC2)cc1 (configuration not stated) 1.3%
COc1ccc2[nH]c(=O)c(CN(CC3CCCO3)C(=O)Nc3ccccc3)cc2c1 (configuration not stated) 3.4%
COc1ccc2[nH]cc(CCNc3ncnc4ccc(-c5ccccc5CN(C)C)cc34)c2c1 -5.2% [at 9.22 µM]
